Experimental data reported in PubChem BioAssay.
Active and inactive are the calls of the source.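 Rule for the calls: active = inhibition at or above 50% relative to wild type and mutant plate controls; inactive = inhibition below 50%.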

Assay: inhibitors of Chlamydomonas gravitaxis, primary screen, whole organism, Chlamydomonas reinhardtii, WT vs cilia-less mutant, absorbance, 96-well (AID 463189);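 note: 0% = wild type cc124 cells in DMSO and 100% = ciliumless bld1 mutant cells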
Settings: OD600 absorbance, 2 days, at 10 µM, active compounds read high

inhibition, inactive:
CSC(=N)N 7.24%
Cc1cc(C)c(/C=C2\C(=O)Nc3ccccc32)[nH]1 25.9%
C[C@H]1O[C@@H](n2cc(F)c(=O)[nH]c2=O)[C@H](O)[C@@H]1O 2.48%
COc1ccc2c(c1)c(CC(=O)N1CCOCC1)c(C)n2C(=O)c1ccc(Cl)cc1 6.6%
O=c1[nH]c2ccccc2c2ccccc12 6.93%
NC(N)=NC(N)=Nc1cccc(Cl)c1 4.09%
CN1CCc2cc(Cl)c(O)cc2[C@@H](c2ccccc2)C1 5.1%
O=c1[nH]c2cc(C(F)(F)F)ccc2n1-c1cc(C(F)(F)F)ccc1O -0.852%
NCCNC(=O)c1ncsc1-c1cccc(F)c1 0.32%
CC(C)NC[C@@H](O)COc1ccc(CC(N)=O)cc1 -8.19%
Cc1ccc(C(=O)O[C@H](C(=O)O)[C@H](OC(=O)c2ccc(C)cc2)C(=O)O)cc1 (tested in a mixture with another compound) 5.96%
[Li+] -0.162%
C/C(=C\c1ccc(C(=O)O)cc1)c1ccc2c(c1)C(C)(C)CCC2(C)C 9.5%
C1CCc2nnnn2CC1 5.68%
N[C@@H](CCC(=O)N[C@H](CSN=O)C(=O)NCC(=O)O)C(=O)O 3.12%
COc1cc2nc(N3CCN(C(=O)OCc4ccccc4)C(C(=O)NC(C)(C)C)C3)nc(N)c2cc1OC (centres undefined) -7.21%
CN(C)c1cc2c(Nc3ccc4c(cnn4Cc4ccccc4)c3)ncnc2cn1 2.93%
O=C(O)Cc1ccc(O)c(O)c1 5.56%
NS(=O)(=O)c1cc2c(cc1Cl)NC(C1CC3C=CC1C3)NS2(=O)=O (centres undefined) -0.288%
CCCC(CCC)C(=O)O 2.56%
CN1C[C@H](C(=O)N[C@]2(C)O[C@@]3(O)[C@@H]4CCCN4C(=O)[C@H](Cc4ccccc4)N3C2=O)C[C@@H]2c3cccc4[nH]cc(c34)C[C@H]21 -12.5%
CCCCCCCCCCC/C=C\C(C)(C)/C=C\CCCC(=O)O -1.7%
NC1C=CC=C(C(=O)O)C1 (centres undefined) -4.63%
NC1CONC1=O (centres undefined) 8.19%
CCCCCCCCCC(=O)NC(CN1CCOCC1)[C@H](O)c1ccccc1 (some centres undefined) -8.57%
CN(C)CCC(c1ccc(Cl)cc1)c1ccccn1 (centres undefined) 9.56%
N#Cc1cc2nc(O)c(O)nc2cc1[N+](=O)[O-] 1.78%
CN(C)CCCCSC(=N)N 0.024%
Clc1cccc(Cl)c1NC1=NCCN1 5.28%
OC[C@H]1O[C@@H](n2cnc3c(NC4CCCCC4)ncnc32)[C@H](O)[C@@H]1O 4.21%
Oc1ccc(C2CNCc3sccc32)cc1O (centres undefined) 10.1%
COc1cc(OC)c(/C=C2/C(=O)Nc3ccccc32)c(OC)c1 6.51%
CC1CCN(CC[C@H]2CCCN2S(=O)(=O)c2cccc(O)c2)CC1 -12.1%
Cc1nc2n(c(=O)c1CCN1CCC(c3noc4cc(F)ccc34)CC1)CCCC2 2.59%
CSC(N)=NCCC[C@H](N)C(=O)O 9.75%
C[C@H](Cc1ccccc1)Nc1ncnc2c1ncn2[C@@H]1O[C@H](CO)[C@H](O)C1O (some centres undefined) 0.221%
O=C1Nc2ccc(I)cc2/C1=C/c1cc(Br)c(O)c(Br)c1 -6.77%
NC(N)=NCCSSCCN=C(N)N -8.7%
Cc1[nH]c(=O)c(C#N)cc1-c1ccncc1 8.79%
